In PubChem BioAssay AID1159580 (chemical genetic matrix, 2015):
The whole screen tested about 5,500 compounds, of which about 2,000 (36%) were called active. Another 18% or so got no clear call; they are omitted. Cut-off read from the data, not from the text of the source: active = normalized growth mostly below about 0.91 (no sharp cut-off); inconclusive = no clear call, values can overlap the other calls; inactive = mostly above about 0.92. The list shows a part of the results.

Test: chemical genetic growth profiling, strain panel (AID 1159580);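 note: tested at 20 µM; growth read once vehicle control cultures reached saturation at 30 °C; 1 = growth at the plate median or of vehicle wells; lower values mean less growth of the strain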
Conditions: S. cerevisiae deletion strains, growth OD
[1] = locus YHR030C, strain SLT2, stronger effect = lower value
[2] = locus YHR079C, strain IRE1, stronger effect = lower value
[3] = locus YJL095W, strain BCK1, stronger effect = lower value
[4] = locus YJR066W, strain TOR1, stronger effect = lower value
[5] = locus YLR113W, strain HOG1, stronger effect = lower value
[6] = locus YNL183C, strain NPR1, stronger effect = lower value
[7] = locus YOR231W, strain MKK1, stronger effect = lower value
[8] = locus YPL256C, strain CLN2, stronger effect = lower value

Measured: normalized growth

Cc1ccccc1/C=C/C1=NCCN1
inactive: locus YAL013W, strain DEP1, stronger effect = lower value 0.997 | locus YAL040C, strain CLN3, stronger effect = lower value 1.09 | locus YCL061C, strain MRC1 (second series), stronger effect = lower value 1.01 | locus YDR150W, strain NUM1, stronger effect = lower value 1.02 | locus YDR363W, strain ESC2, stronger effect = lower value 0.999 | locus YER002W, strain NOP16, stronger effect = lower value 1.01 | locus YGR078C, strain PAC10, stronger effect = lower value 0.982 | locus YJR075W, strain HOC1, stronger effect = lower value 0.997 | locus YMR263W, strain SAP30, stronger effect = lower value 0.995 | locus YMR307W, strain GAS1, stronger effect = lower value 0.978 | locus YNL175C, strain NOP13, stronger effect = lower value 1 | locus YNL197C, strain WHI3, stronger effect = lower value 0.993 | locus YNL224C, strain SQS1, stronger effect = lower value 0.991 | locus YOR083W, strain WHI5 (second series), stronger effect = lower value 0.991

Cc1c[nH]c2ccccc12
inactive: [1] 0.992 | [2] 0.979 | [3] 0.999 | [4] 0.94 | [5] 0.945 | [6] 0.927 | [7] 1 | [8] 1.02

Cc1ccccc1/C=C/c1c[nH]c2ccccc12
inactive: locus YAR019C, strain CDC15, stronger effect = lower value 0.937 | locus YBL105C, strain PKC1, stronger effect = lower value 0.961 | locus YBR135W, strain CKS1, stronger effect = lower value 0.946 | locus YBR136W, strain MEC1, stronger effect = lower value 0.954 | locus YBR160W, strain CDC28, stronger effect = lower value 0.951 | locus YDL017W, strain CDC7, stronger effect = lower value 0.955 | locus YDL028C, strain MPS1, stronger effect = lower value 0.963 | locus YDL101C, strain DUN1, stronger effect = lower value 0.953 | locus YDL108W, strain KIN28, stronger effect = lower value 0.949 | locus YDL132W, strain cdc53, stronger effect = lower value 0.942 | locus YDL214C, strain PRR2, stronger effect = lower value 0.902 | locus YDR052C, strain DBF4, stronger effect = lower value 0.95 | locus YDR054C, strain cdc34, stronger effect = lower value 0.985 | locus YDR226W, strain ADK1, stronger effect = lower value 0.949 | locus YDR477W, strain SNF1, stronger effect = lower value 0.924 | locus YER123W, strain YCK3, stronger effect = lower value 0.855 | locus YER133W, strain GLC7, stronger effect = lower value 0.906 | locus YFL009W, strain cdc4, stronger effect = lower value 0.945 | locus YFL029C, strain CAK1, stronger effect = lower value 0.92 | locus YFR003C, strain YPI1, stronger effect = lower value 0.958 | locus YFR019W, strain FAB1, stronger effect = lower value 0.924 | locus YFR028C, strain CDC14, stronger effect = lower value 0.955 | locus YGR040W, strain KSS1, stronger effect = lower value 0.916 | locus YGR052W, strain FMP48, stronger effect = lower value 0.965 | locus YGR092W, strain DBF2, stronger effect = lower value 0.858 | [1] 0.921 | [2] 0.948 | locus YHR082C, strain KSP1, stronger effect = lower value 0.937 | locus YHR205W, strain SCH9, stronger effect = lower value 0.88 | locus YIL147C, strain SLN1, stronger effect = lower value 0.956 | [3] 0.946 | locus YJL128C, strain PBS2, stronger effect = lower value 0.906 | locus YJL157C, strain FAR1, stronger effect = lower value 0.895 | locus YJR016C, strain ILV3, stronger effect = lower value 0.952 | locus YJR066W, strain TOR1 (second series), stronger effect = lower value 0.882 | [4] 0.955 | locus YKL048C, strain ELM1, stronger effect = lower value 0.948 | locus YKL067W, strain YNK1, stronger effect = lower value 0.91 | locus YKL101W, strain HSL1, stronger effect = lower value 0.94 | locus YKL193C, strain SDS22, stronger effect = lower value 0.948 | locus YKL203C, strain TOR2, stronger effect = lower value 0.989 | locus YLR133W, strain CKI1, stronger effect = lower value 0.931 | locus YLR403W, strain SFP1, stronger effect = lower value 0.893 | locus YML070W, strain DAK1, stronger effect = lower value 0.891 | locus YMR001C, strain CDC5, stronger effect = lower value 0.937 | locus YMR205C, strain PFK2 (second series), stronger effect = lower value 0.934 | locus YMR277W, strain FCP1, stronger effect = lower value 0.959 | locus YNL006W, strain LST8, stronger effect = lower value 0.955 | locus YNL020C, strain ARK1, stronger effect = lower value 0.912 | locus YNL161W, strain CBK1, stronger effect = lower value 0.953 | [6] 0.94 | locus YNL207W, strain RIO2, stronger effect = lower value 0.948 | locus YNL222W, strain SSU72, stronger effect = lower value 0.946 | locus YNL307C, strain MCK1 (second series), stronger effect = lower value 0.941 | locus YOL078W, strain AVO1, stronger effect = lower value 0.946 | locus YOL136C, strain PFK27, stronger effect = lower value 0.887 | locus YOR061W, strain CKA2, stronger effect = lower value 0.895 | locus YOR119C, strain RIO1, stronger effect = lower value 0.943 | [7] 0.923 | locus YOR329C, strain SCD5, stronger effect = lower value 0.961 | locus YPL031C, strain PHO85, stronger effect = lower value 0.914 | locus YPL153C, strain RAD53, stronger effect = lower value 0.931 | locus YPL204W, strain HRR25, stronger effect = lower value 0.941 | locus YPL209C, strain IPL1, stronger effect = lower value 0.95 | [8] 0.91 | locus YPR025C, strain CCL1, stronger effect = lower value 0.955 | locus YPR106W, strain ISR1, stronger effect = lower value 0.964 | locus YPR111W, strain DBF20, stronger effect = lower value 0.952 | strain NNK1, stronger effect = lower value 0.961 | strain TSCII, stronger effect = lower value 0.947
active: [5] 0.784
